According to publication PMC4336329 (PLoS ONE, 2015):
About 14,000 (4.5%) of roughly 310,000 compounds showed an effect of 50% or more. Effects have a minus sign here. Many of the other results were omitted from the sample, so strong results are more common in it than they were.

Molecular target: human ether-à-go-go-related gene (hERG) potassium channel (human, UniProt Q12809)
Experiment: primary screen, population patch clamp on CHO cells stably expressing hERG; higher = less effect of the substance
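Further: peak tail current of the secondary pulse compared with the same well before compound.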

Sequence of human ether-à-go-go-related gene (hERG) potassium channel (Q12809 whole entry, looked up): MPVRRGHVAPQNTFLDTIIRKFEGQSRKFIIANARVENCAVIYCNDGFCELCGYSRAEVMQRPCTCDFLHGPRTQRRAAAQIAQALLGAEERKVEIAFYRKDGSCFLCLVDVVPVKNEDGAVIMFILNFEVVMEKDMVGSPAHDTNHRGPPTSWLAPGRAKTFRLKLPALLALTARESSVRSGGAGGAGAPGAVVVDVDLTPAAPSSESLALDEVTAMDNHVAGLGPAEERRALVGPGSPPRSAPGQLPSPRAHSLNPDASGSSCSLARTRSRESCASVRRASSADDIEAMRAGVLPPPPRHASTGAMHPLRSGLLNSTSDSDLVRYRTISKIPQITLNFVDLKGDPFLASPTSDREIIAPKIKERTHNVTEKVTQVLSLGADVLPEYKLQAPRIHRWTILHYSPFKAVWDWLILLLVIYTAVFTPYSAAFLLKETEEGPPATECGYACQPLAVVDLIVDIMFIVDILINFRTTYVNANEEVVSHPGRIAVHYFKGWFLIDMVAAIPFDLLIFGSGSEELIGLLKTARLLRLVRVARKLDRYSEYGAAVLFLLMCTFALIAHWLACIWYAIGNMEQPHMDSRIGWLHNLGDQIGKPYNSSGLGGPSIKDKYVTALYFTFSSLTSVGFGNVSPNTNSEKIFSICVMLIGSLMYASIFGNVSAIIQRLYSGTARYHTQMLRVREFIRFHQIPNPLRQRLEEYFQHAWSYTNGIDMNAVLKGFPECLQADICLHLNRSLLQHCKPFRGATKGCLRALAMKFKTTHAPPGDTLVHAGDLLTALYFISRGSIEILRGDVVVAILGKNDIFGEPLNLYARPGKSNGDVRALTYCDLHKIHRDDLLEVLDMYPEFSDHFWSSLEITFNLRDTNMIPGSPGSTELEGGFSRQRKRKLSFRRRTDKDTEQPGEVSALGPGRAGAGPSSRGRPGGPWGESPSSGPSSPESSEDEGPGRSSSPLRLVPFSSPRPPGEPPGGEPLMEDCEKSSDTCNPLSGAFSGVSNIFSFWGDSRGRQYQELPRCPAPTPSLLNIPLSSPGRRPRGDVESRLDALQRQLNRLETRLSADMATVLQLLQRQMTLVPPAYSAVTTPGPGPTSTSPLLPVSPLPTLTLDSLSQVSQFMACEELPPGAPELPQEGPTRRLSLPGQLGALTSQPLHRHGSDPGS

| SMILES | hERG current change (%, negative = inhibition) at 10uM |
| --- | --- |
| O=C(NCCCN1CCN(c2ccccc2F)CC1)Nc1ccc(F)cc1 | -66.3% |
| Cc1cccc(NC(=O)CCN2C(=O)C3C4C=CC(C4)C3C2=O)n1 (centres unmarked) | 5.71% |
| CCOc1ccc(N(CC)C(=O)CCS(=O)(=O)c2cccc3nonc23)cc1 | -4.92% |
| O=C(CC(c1ccccc1)c1ccccc1)N1CCN(c2ccccn2)CC1 | -53.4% |
| Cn1nnnc1Sc1ncnc2scc(-c3ccccc3Br)c12 | -4.66% |
| COc1ccc2nc(C)c3c(c2c1)OC(C(C)(Cl)Br)C3 (centres unmarked) | -34% |
| CC(/C=C/c1ccco1)=N\NC(=O)c1cc(C)[nH]n1 | 5.55% |
| Nc1nc(N2CCN(Cc3ccccc3)CC2)n[nH]1 | 24.7% |
| CCCCCn1c(N2CCN(c3cccc(Cl)c3)CC2)nc2c1c(=O)[nH]c(=O)n2C | -29.2% |
| O=C(NNC(=O)c1cccc(S(=O)(=O)N2CCN(c3ccccc3)CC2)c1)c1ccc(Cl)cc1 | -59.5% |
| CCC(Cc1ccccc1)NC(=O)/C=C/c1ccco1 (centres unmarked) | 9.2% |
| CN1CCN(CCc2nc3cc(NC(=O)COc4ccc(Cl)cc4)ccc3n2C)CC1 | -61% |
| NC(=O)CN1C2CCC1CC(NC(=O)C1CC1)C2 (centres unmarked) | 14.7% |
| CCc1noc(C)c1C(=O)N1CCN(S(=O)(=O)c2cccs2)CC1 | -23.5% |
| CC(=O)Nc1ccc(S(=O)(=O)NC2=C(N3CCN(C)CC3)C(=O)c3ccccc3C2=O)cc1 | -0.763% |
| CCc1cc(C(=O)N2CCc3c([nH]c4ccccc34)C2c2ccc(OC)cc2F)no1 (centres unmarked) | 15.7% |
| CC(C)(C)c1ccc(C(=O)NNc2ccc(F)cc2F)cc1 | 9.96% |
| COCc1ccc(C(=O)N2CCCC(C(=O)c3ccc(SC)cc3)C2)o1 (centres unmarked) | -41.6% |
| O=C(c1ccc([N+](=O)[O-])cc1)N1CCN(Cc2ccccc2)CC1 | -66.4% |
| CCC1(c2ccccc2)NC(=O)N(CC(=O)Nc2ccccc2C(=O)NC2CC2)C1=O (centres unmarked) | -7.31% |
| CCc1cc(=O)oc2cc(C)cc(OCC(=O)NC(Cc3ccc(Cl)cc3)C(=O)O)c12 (centres unmarked) | -9.21% |
| O=C(CSc1cccc[n+]1[O-])Nc1ccc(C(F)(F)F)cc1[N+](=O)[O-] | 4.31% |
| CCOc1ccc(NC(=O)CSc2nc3nc4c(cc3c(=O)n2CC)COC(C)(C)C4)cc1 | 0.831% |
| NC(=S)N=Nc1c(O)n(CC(=O)Nc2ccccc2)c2ccccc12 | 16.4% |
| CSc1ccc(/C=N/Nc2ccc(Cl)c(C(=O)O)c2)cc1 | 6.73% |
| COc1cc(NC(=O)CN(c2ccc(C)cc2)S(=O)(=O)c2c(C)noc2C)cc(OC)c1 | 16.3% |
| CCOC(=O)c1c(NC(=O)CN2CCCc3ccccc32)sc(C(C)=O)c1C | 5.24% |
| Cc1cc(C(=O)NCc2cccc(Cl)c2)c2ccccc2n1 | 15.8% |
| CCCCN(CC(O)COc1cccc(C)c1)CC(O)COc1cccc(C)c1 (centres unmarked) | -81.7% |
